# Assay results from PubChem BioAssay.
# Unmarked numbers belong to inactive results.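 The calls were made as follows, unless noted: active = RAM network inhibition above 8.4% in each of two replicates, 3 SD over the compound average; inconclusive = above 8.4% inhibition in only one replicate; inactive = 8.4% inhibition or less in each replicate.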
# Test: inhibitors of the yeast RAM network, pilot screen, dse1pr::URA3 reporter, 5-FOA selection (AID 869;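 active = inhibition over a set limit, the all-compound mean plus 3 SD, in both replicate runs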;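 also: 0% = DMSO wells with no growth and 100% = 10 µM 1-NA-PP1 with full growth; RAM network block rescues cells from 5-FOA so hits raise OD615 growth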)
# Conditions: S. cerevisiae dse1pr::URA3 5-FOA growth, OD615, 2 d; at 10 µM; hits give high values; strain carries analog-sensitive mutant Cbk1 kinase
row,Compound,inhibition [%]
1,Cc1ccc(S(=O)(=O)NC2OC(=O)C(Cl)=C2Cl)cc1 (stereo not drawn),0.495
2,O=C(Nc1ccccc1)OCCOc1ccccc1,2.92
3,COC(=O)C1=C(C)N(C)C(C)=C(C(=O)OC)C1c1cccc(Br)c1,0.57
4,CCC(C)NS(=O)(=O)c1ccc(NC(=O)c2c(-c3ccccc3)noc2C)cc1 (stereo not drawn),0.48
5,CN(C)S(=O)(=O)c1ccc(NC(=O)C2COc3ccccc3O2)cc1 (stereo not drawn),1.27
6,Cc1cc(C)cc(N(CC(=O)Nc2c(C)n(C)n(-c3ccccc3)c2=O)S(C)(=O)=O)c1,0.71
7,CCOC(=O)C1CCCN(C(=O)Cn2ncc3c(=O)oc4ccc(C)cc4c32)C1 (stereo not drawn),2.19
8,Cn1c(=O)c2c(nc(-n3ccnc3)n2Cc2ccc(Cl)cc2Cl)n(C)c1=O,1.17
9,CCOC(=O)c1ccc(NC(=O)C2CCN(S(=O)(=O)c3ccccc3)CC2)cc1,1.47
10,COc1ccc(-c2c(C)oc3c(CN4CCCCC4C)c(O)ccc3c2=O)cc1OC (stereo not drawn),1.71
11,CCCC(=N)C1=C(O)CC(CC(C)SCC)CC1=O (stereo not drawn),0.49
12,NC(=O)C1CCN(C(=O)c2ccc(CS(=O)(=O)c3c(Cl)cccc3Cl)o2)CC1,1.49
13,CC(C)Sc1nc2c(cnn2-c2ccc(F)cc2)c(=O)[nH]1,0.795
14,COc1ccc(C(=O)Nc2ccc(S(=O)(=O)N3CCCCC3C)cc2)c(OC)c1OC (stereo not drawn),0.03
15,COc1ccccc1N1CCN(Cc2cc(Br)c(O)c3ncccc23)CC1,-0.8
16,CCc1nc(N(CC)CC)c2oc3ccccc3c2n1,-0.16
17,Cc1cc(NC(=O)c2cc(CC(C)C)on2)no1,0.67
18,CCOC(=O)CNC(=O)c1cn(CC(C)C)c(=O)c2cc(OC)c(OC)cc12,-0.375
19,Nc1c(C(=O)c2ccc(Br)s2)oc2ccccc12,-0.045
20,CCn1c(N)nc2c1c(=O)n(C)c(=O)n2C,0.32

row,Compound,inhibition [%]
1,COc1ccc(CNC(=O)CS(=O)Cc2nc(-c3ccccc3C)oc2C)cc1 (stereo not drawn),0.275
2,CCNC(=O)Cc1ccc(NS(=O)(=O)c2ccc(F)cc2)cc1,0.34
3,CCc1ccc(-c2nc(CN3CCCC(C(=O)O)C3)c(C)o2)cc1 (stereo not drawn),-0.145
4,Cc1nnc(SCCC(C)C)[nH]c1=O,0.745
5,O=C(Cn1c(S(=O)(=O)Cc2ccccc2)nc2ccccc21)N1CCCCC1,-0.04
6,COc1cc(C(=O)NCc2ccco2)c(Br)c(OC)c1OC,0.865
7,COc1ccc(O)c(-c2[nH]ncc2C(=O)c2ccccc2)c1,1.27
8,Cc1ccc(Cl)cc1NC(=O)COC(=O)C1CCCC1,1.32
9,Cc1cc(NCc2ccco2)nc2cc(O)ccc12,1.35
10,CC(=O)c1c(N2CCN(c3ccccc3)CC2)nc(=S)n(-c2ccccc2)c1C,0.91
11,O=C(CSCC(=O)N1CCOCC1)Nc1nc(-c2ccc3c(c2)OCO3)cs1,0.47
12,Cc1ccc(C(=O)N2CCN(C3CCCCC3)CC2)s1,1.48
13,CC1=C(C(=O)OCc2ccccc2)C(c2ccco2)C2=C(CC(C)(C)CC2=O)N1 (stereo not drawn),2.4
14,COC(=O)C1Sc2[nH]c(=O)sc2C(c2ccc(Cl)cc2)C1C(=O)OC (stereo not drawn),4.36
15,CC12C(=O)N(c3ccccn3)C(=O)C1C1C=CC2C1 (stereo not drawn),1.26
16,c1ccc(Cn2ncc3c(N4CCCCC4)ncnc32)cc1,0.01
17,CCOc1ccccc1Nc1nnc(C)c(=O)[nH]1,0.56
18,CCOCCCNC(=O)C(c1ccc(OC)cc1)N(Cc1ccc2c(c1)OCO2)C(=O)CNC(C)=O (stereo not drawn),1.34
19,CCCCC(CC)C(=O)NCCc1ccc(S(N)(=O)=O)cc1 (stereo not drawn),1

# Test: RAM signaling pathway blockade in yeast – S. cerevisiae, Pdr1DBD-CYC8 efflux-inhibited sensitized strain, primary screen (AID 1298);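 also: 0% = DMSO untreated cells without growth and 100% = 10 µM 1-NA-PP1 full growth; higher means more yeast growth rescued from 5-FOA killing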
# Conditions: S. cerevisiae cbk1-as DSE1-URA3 strain, 5-FOA growth OD615, 2 d; at 50 µM; hits give high values
row,Compound,RAM network inhibition [%]
1,Cc1ccc(S(=O)(=O)NC2OC(=O)C(Cl)=C2Cl)cc1 (stereo not drawn),2.08
2,O=C(Nc1ccccc1)OCCOc1ccccc1,1.95
3,COC(=O)C1=C(C)N(C)C(C)=C(C(=O)OC)C1c1cccc(Br)c1,9.03
4,CCC(C)NS(=O)(=O)c1ccc(NC(=O)c2c(-c3ccccc3)noc2C)cc1 (stereo not drawn),5.94
5,CN(C)S(=O)(=O)c1ccc(NC(=O)C2COc3ccccc3O2)cc1 (stereo not drawn),2.63
6,Cc1cc(C)cc(N(CC(=O)Nc2c(C)n(C)n(-c3ccccc3)c2=O)S(C)(=O)=O)c1,2.45
7,CCOC(=O)C1CCCN(C(=O)Cn2ncc3c(=O)oc4ccc(C)cc4c32)C1 (stereo not drawn),3.43
8,Cn1c(=O)c2c(nc(-n3ccnc3)n2Cc2ccc(Cl)cc2Cl)n(C)c1=O,5.62
9,CCOC(=O)c1ccc(NC(=O)C2CCN(S(=O)(=O)c3ccccc3)CC2)cc1,6.37
10,COc1ccc(-c2c(C)oc3c(CN4CCCCC4C)c(O)ccc3c2=O)cc1OC (stereo not drawn),4.01
11,CCCC(=N)C1=C(O)CC(CC(C)SCC)CC1=O (stereo not drawn),-1.1
12,NC(=O)C1CCN(C(=O)c2ccc(CS(=O)(=O)c3c(Cl)cccc3Cl)o2)CC1,1.38
13,CC(C)Sc1nc2c(cnn2-c2ccc(F)cc2)c(=O)[nH]1,3.54
14,COc1ccc(C(=O)Nc2ccc(S(=O)(=O)N3CCCCC3C)cc2)c(OC)c1OC (stereo not drawn),1.24
15,COc1ccccc1N1CCN(Cc2cc(Br)c(O)c3ncccc23)CC1,-1.73
16,CCc1nc(N(CC)CC)c2oc3ccccc3c2n1,1.04
17,Cc1cc(NC(=O)c2cc(CC(C)C)on2)no1,6.04
18,CCOC(=O)CNC(=O)c1cn(CC(C)C)c(=O)c2cc(OC)c(OC)cc12,4.17
19,Nc1c(C(=O)c2ccc(Br)s2)oc2ccccc12,2.7
20,CCn1c(N)nc2c1c(=O)n(C)c(=O)n2C,2.67

row,Compound,RAM network inhibition [%]
1,COc1ccc(CNC(=O)CS(=O)Cc2nc(-c3ccccc3C)oc2C)cc1 (stereo not drawn),1.98
2,CCNC(=O)Cc1ccc(NS(=O)(=O)c2ccc(F)cc2)cc1,2.36
3,CCc1ccc(-c2nc(CN3CCCC(C(=O)O)C3)c(C)o2)cc1 (stereo not drawn),2.81
4,Cc1nnc(SCCC(C)C)[nH]c1=O,3.25
5,O=C(Cn1c(S(=O)(=O)Cc2ccccc2)nc2ccccc21)N1CCCCC1,3.73
6,COc1cc(C(=O)NCc2ccco2)c(Br)c(OC)c1OC,-0.16
7,COc1ccc(O)c(-c2[nH]ncc2C(=O)c2ccccc2)c1,4.35
8,Cc1ccc(Cl)cc1NC(=O)COC(=O)C1CCCC1,1.69
9,Cc1cc(NCc2ccco2)nc2cc(O)ccc12,1.95
10,CC(=O)c1c(N2CCN(c3ccccc3)CC2)nc(=S)n(-c2ccccc2)c1C,6.47
11,O=C(CSCC(=O)N1CCOCC1)Nc1nc(-c2ccc3c(c2)OCO3)cs1,6.38
12,Cc1ccc(C(=O)N2CCN(C3CCCCC3)CC2)s1,1.05
13,CC1=C(C(=O)OCc2ccccc2)C(c2ccco2)C2=C(CC(C)(C)CC2=O)N1 (stereo not drawn),1.23
14,COC(=O)C1Sc2[nH]c(=O)sc2C(c2ccc(Cl)cc2)C1C(=O)OC (stereo not drawn),2.45
15,CC12C(=O)N(c3ccccn3)C(=O)C1C1C=CC2C1 (stereo not drawn),1.11
16,c1ccc(Cn2ncc3c(N4CCCCC4)ncnc32)cc1,3.67
17,CCOc1ccccc1Nc1nnc(C)c(=O)[nH]1,3.65
18,CCOCCCNC(=O)C(c1ccc(OC)cc1)N(Cc1ccc2c(c1)OCO2)C(=O)CNC(C)=O (stereo not drawn),4.4
19,CCCCC(CC)C(=O)NCCc1ccc(S(N)(=O)=O)cc1 (stereo not drawn),-0.82
